Measured values: PubChem BioAssay (NCI)
Several values for one entry are separate records, joined by “and”; a condition that tells them apart may be missing. Equal entries are not always repeated. This is part of a sample that, as a whole, favours compounds with a hit. Of some 83,000 tested, about 20% had one in any assay.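 96-well plates, one dose, 48 hours. Percent growth reported; active if below 10.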 A number with no mark means an inactive call. Activity calls are given as the source filed them.

Test system: MDA-MB-468 breast
Assay: NCI-60 one-dose screen, 48 h (100 = growth as untreated, 0 = no growth, -100 = all killed)
Details: 10 µM unless noted

SMILES	growth
C=C1C(=O)O[C@H]2[C@H]1CC/C(CNS(=O)(=O)c1ccc3ccccc3c1)=C\CC[C@@]1(C)O[C@@H]21	-54% (active)
O=C(CCSc1nnc2n(Cc3ccccc3)c(=O)c3c4c(sc3n12)CCCC4)N1CCN(c2ccccc2)CC1	101%
CN(C)C(CNc1oc(-c2cccc3ccccc23)nc1C#N)c1ccco1 (centres undefined)	97%
C=C(CN1CC=CCC1)[C@@H]1CC[C@]2(COC(C)=O)CC[C@]3(C)[C@H](CC[C@@H]4[C@@]5(C)CC[C@H](O)C(C)(C)[C@@H]5CC[C@]43C)[C@@H]12	95%
CN1C(=O)N(C)C2Nn3c(s/c(=C\c4ccc(Cl)cc4Cl)c3=O)=NC21 (centres undefined)	59%
O=C(O)C(Cc1ccc(OS(=O)(=O)Cc2ccccc2)cc1)NS(=O)(=O)Cc1ccccc1 (centres undefined)	105% and 117%
COc1cc(/C=C2\CN(C)C/C(=C\c3cc(CN4CCCC4)c(O)c(OC)c3)C2=O)cc(CN2CCCC2)c1O	41.8%
O=C1c2[nH]cc(CN[C@@H]3CCCN3)c2C(=O)c2c1c(O)c1ccccc1c2O	-92.4% (active)
Nc1nnc(-c2ccc3ccccc3c2O)o1	96.5%
CN(C)CC/C=C1\c2ccccc2Sc2ccc(Cl)cc21	8.92% (active)
Cc1cc(=O)n(-c2ccc(F)cc2)[nH]1	113%
COc1ccc2c(c1)[n+](=O)c(/C=C/C(=O)c1cc(OC)c(OC)c(OC)c1)c(C)n2[O-]	24.9%
COc1ccc(/C=C\c2cc(OC)c(OC)c(OC)c2)c(NS(=O)(=O)c2ccc(C(C)(C)C)cc2)c1O	38.9%
CCN1CCN(Cc2ccc(C(=O)Nc3nc4ccc(Oc5ccnc(C(=O)NC)c5)cc4s3)cc2C(F)(F)F)CC1	36.1%
O=C(CSC1CCc2ccccc21)N/N=C/c1ccccc1O (centres undefined)	33.9%
Nc1cc2c(cc1C(=O)c1cccc(F)c1)OCCO2	93.8%
COc1cc2c(=O)n(CCN(C)C)c3c4cc5c(cc4ccc3c2cc1OC)OCO5	-66.8% (active)
CC(C)(C)NC(C1=CC(C)(C)c2ccccc2C1=O)c1ccccc1 (centres undefined)	-100% (active)
O=C(CCCCCCSc1nc(-c2ccc(Cl)cc2)cc(-c2ccc(Cl)cc2)n1)NO	32.6%
